MCF10A rereplic: A quantitative high throughput screen for small molecules that induce DNA re-replication in MCF 10a normal breast cells | AID 624296, 2012 | 350,000 compounds, 2.9% hits | Potency, µM (titrated, usually from 46.1 µM), most hits filed as activators | MCF 10A DNA re-replication, Hoechst nuclear intensity, 48 h; also: nearly all actives have a fitted effect of over 50% in size
AT treatment: qHTS Assay for Identifying a Potential Treatment of Ataxia-Telangiectasia. F2112 A-T fibroblasts, KAP-1 phosphorylation AlphaLISA; neocarzinostatin DNA damage 30 min before lysis. Potency, µM (doses to about 57.5 µM), usual class: activators. 320,000 compounds, 0.19% hits; also: nearly all actives have a fitted effect of over 45% in size
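hTERT-immortalized A-T patient fibroblasts (F2112), 500 cells/well in OPTI-MEM, 1% FBS, got compounds for 60 min, then NCS for 30 min at 37C. Lysates were then assayed for phospho-KAP-1 by AlphaLISA (anti-pKAP1 donor, anti-KAP1 acceptor beads), 6 hr at 25C.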
a7 integrin act: qHTS for Activators of Integrin-Mediated Alleviation for Muscular Dystrophy. alpha7betagal myoblasts, beta-gal FDG fluorescence, 48 h. 350,000 compounds, 0.064% hits. AID 624291, 2012. Potency, µM (top dose mostly 38.3 µM), usual class: activators; also: nearly all actives have a fitted effect of over 60% in size
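alpha7betagal+/- myoblasts (passage 13, 250/well) treated 48 h at 37C with compounds at 1:260 dilution of DMSO stock. Lysed, then beta-galactosidase activity read as FDG fluorescence (ex 480/em 540) after 30 min, with pre-read for autofluorescence.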
Mito fusion yeast: qHTS Assay for Small Molecule Inhibitors of Mitochondrial Division or Activators of Mitochondrial Fusion. Potency, µM (titrated, usually from 46.1 µM), usual class: activators. S. cerevisiae fusion-defective mutant growth rescue, CellTiterGlo 48 h. AID 485298, 2010. 320,000 compounds, 0.23% hits; also: nearly all actives have a fitted effect of over 45% in size
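Temperature-sensitive fusion-defective S. cerevisiae (e.g. fzo1-1, mgm1-5) were grown with compound in YPEG medium (3% ethanol, 3% glycerol) for 48 hours at 37C. Growth rescue was measured as viability by CellTiterGlo luminescence after 10 minutes at ambient.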
SW480 rerep: A quantitative high throughput screen for small molecules that induce DNA re-replication in SW480 colon adenocarcinoma cells | SW480 DNA re-replication, Hoechst DNA content imaging, 48 h | Potency, µM (series often up to 46.1 µM), hits mostly activators | 340,000 compounds, 1.8% hits; also: nearly all actives have a fitted effect of over 55% in size
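Treated cells incubate 48 hr (37 C, 5% CO2), are stained 40 min with Hoechst, and nuclear fluorescence is enumerated; a rise in nuclei with high DNA signal marks re-replication.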
Of the large screens only hits and unclear results are named; the others gave an inactive call. This is a sample that favours compounds with a hit; in the whole collection about 4.2% have one here. Calls follow the shape of the dose curve; as a rule, active = well fitted activation curve with a large enough effect; inconclusive = small, poorly fitted or top-dose-only effect; inactive = no such curve, though single readings can be large or run the other way.

CCCC1CCC(=NNC(=O)CNc2ccc(OC)cc2)CC1 (stereo not given)	SW480 rerep 15µM
COc1ccc(-c2cn3cccnc3n2)cc1NC(=O)Nc1cc(C)ccc1C	none (no result: MCF10A rereplic, a7 integrin act, SW480 rerep)
CSc1c(C#N)c(N)nc2sc(C(=O)c3ccccc3)c(N)c12	MCF10A rereplic inconclusive
O=C(Nc1ccc(C(=O)N2CCN(c3ccc(Cl)cc3)CC2)cc1)C1=CSCCO1	none
C/C(=N\NC1=NCCN1)c1ccc(Cl)cc1	MCF10A rereplic inconclusive, SW480 rerep inconclusive
COc1ccc(CCNC(=O)c2cc(-c3ccco3)on2)cc1OC	SW480 rerep 5.8µM
CCOc1cccc(CN2CCCC(CCC(=O)NCc3ccccc3F)C2)c1O (stereo not given)	SW480 rerep 16µM
OC(COc1cccc2ccccc12)CN1CCN(c2ccccc2Cl)CC1 (stereo not given)	MCF10A rereplic 18µM, SW480 rerep inconclusive
Cc1c(C(=O)Nc2ccc(F)cc2)oc2ccc(S(=O)(=O)N3CCC4(CC3)OCCO4)cc12	none
COc1ccc(NC(=O)C2CCCN(S(=O)(=O)c3c(C)n[nH]c3C)C2)cc1OC (stereo not given)	MCF10A rereplic 2.1µM
O=C(O)/C=C/C(=O)NC1CCCCCCCCCCC1	none
COC(=O)Nc1ccc2c(c1)N(C(=O)CCN1CCN3CCCC3C1)c1ccccc1S2 (stereo not given)	none
Cc1ccc(OCc2cc(C(=O)N3CCN(C4CCCC4)CC3)no2)cc1C	MCF10A rereplic inconclusive
O=C(Nc1ccccc1C(=O)N1CCN(c2cccc(Cl)c2)CC1)C1=CSCCO1	Mito fusion yeast 35µM, SW480 rerep inconclusive
CCOc1nc(C)cc(C)c1S(=O)(=O)c1ccc(Cl)cc1	none
Nc1c(C(=O)c2ccccc2)sc2snc(SCC(=O)c3ccccc3)c12	MCF10A rereplic 16µM
C[C@@H]1CN(S(=O)(=O)C(C)(C)C)[C@H](CCO)/C1=C\c1ccccc1	MCF10A rereplic inconclusive (no result: AT treatment, Mito fusion yeast)
COC(=O)C1=NN(c2ccc(OC)cc2)C2C(=O)N(c3ccccc3OC)C(=O)C12 (stereo not given)	none
CN(C)CCNc1nc2sc3c(c2c(=O)n1CCc1ccccc1)CCCCC3	MCF10A rereplic inconclusive, SW480 rerep 18µM
COc1ccc(-c2ccc(CCC(=O)O)n2CC(C)C)cc1	MCF10A rereplic inconclusive, SW480 rerep 9.2µM
CN(C)c1ccc(/C=N/N(CCC(=O)NC(C)(C)C)C2=NS(=O)(=O)c3ccccc32)cc1	MCF10A rereplic 18.4µM, SW480 rerep 18.4µM
CCc1cccc(C)c1Nc1nc2ccccc2n2cnnc12	a7 integrin act inconclusive
N#Cc1cc2c(nc1SCC(=O)Nc1sc3c(c1C#N)CCC3)CCCCC2	MCF10A rereplic 0.82µM, SW480 rerep 18.4µM
Cc1ccc(NC(=O)CSc2nc(N)cc(=O)[nH]2)cc1S(=O)(=O)N1CCCCCC1	MCF10A rereplic inconclusive (no result: Mito fusion yeast)
N#CCSc1nc2ccccc2c2nc3ccccc3n12	MCF10A rereplic 9.2µM
Cc1cccc(NC(=O)C2CCN(S(=O)(=O)c3cccc4nsnc34)CC2)c1	none
CN(Cc1cc(Cl)cc(Cl)c1O)Cc1c(O)ccc2ccccc12	MCF10A rereplic 23.1µM, SW480 rerep inconclusive (no result: AT treatment, Mito fusion yeast)
CCOc1ccccc1NC(=O)c1nc[nH]c1C(=O)Nc1ccccc1OCC	MCF10A rereplic inconclusive, SW480 rerep 21µM
CC(C)C(=O)N1CCN(c2ccc(NC(=O)c3ccc(Br)o3)cc2)CC1	none
Cc1ccc(NC2=C(Cl)C(=O)c3ccccc3C2=O)cc1	MCF10A rereplic 7.3µM, SW480 rerep 4.1µM
Fc1ccc(Oc2cnc3ccccc3n2)cc1	none
Cc1nn(-c2ccccc2)c2sc(C(=O)NC3CC3)cc12	MCF10A rereplic 12µM
COC(=O)C1=C(C)Nc2c(c(=O)n(C)c(=O)n2C)C1c1ccncc1 (stereo not given)	none
O=S(=O)(c1ccccc1F)N1CCN(c2nc(-c3cccnc3)nc3ccccc23)CC1	Mito fusion yeast inconclusive
COc1ccc(CNC(=O)[C@H](Cc2c[nH]c3ccccc23)NC(=O)[C@@H]2Cc3ccccc3CN2)cc1	none
CC(C)c1ccc(NC(=O)[C@H](NC(=O)[C@@H]2Cc3ccccc3CN2)c2ccccc2)cc1	MCF10A rereplic 21µM, SW480 rerep inconclusive
Cc1ccc(S(=O)(=O)c2c(C)nn(C(C)(C)C)c2OC(=O)c2ccc(Br)o2)cc1	MCF10A rereplic inconclusive
COc1ccc(/C=C(\C#N)C(=O)NCc2ccccc2)cc1O	MCF10A rereplic inconclusive, SW480 rerep inconclusive
CN(C)c1ccc(C(=O)N=c2sccn2C)cc1[N+](=O)[O-]	none
CCOC(=O)c1c(-c2ccc(C)o2)csc1NC(=O)CN1CCCCC1	MCF10A rereplic 23.1µM
CC1(C)C=Cc2cc(-c3coc4cc(O)cc(O)c4c3=O)cc(O)c2O1	MCF10A rereplic 14.6µM (no result: AT treatment, Mito fusion yeast)
CC(C)c1ccc(/C=C/C(=O)Nc2ccc(CN3CCOCC3)cc2)cc1	MCF10A rereplic 13µM, SW480 rerep inconclusive
CCOC(=O)c1sc2nc(C)cc(C)c2c1N	MCF10A rereplic 18µM, AT treatment inconclusive, SW480 rerep inconclusive
Cc1ccc(C(=O)N2CCCCC2)cc1NC1=C(Cl)C(=O)N(Cc2ccccc2)C1=O	MCF10A rereplic 8.2µM, Mito fusion yeast inconclusive, SW480 rerep inconclusive
Cc1ccc(NC(=O)Cn2c(O)c(N=NC(N)=O)c3ccccc32)cc1	MCF10A rereplic inconclusive, SW480 rerep inconclusive
CC(C)C(=O)N1CCN(c2ccc(NC(=O)c3ccc([N+](=O)[O-])o3)cc2)CC1	MCF10A rereplic 2.6µM
COC(=O)C1=C(C)Nc2[nH]c(=S)[nH]c(=O)c2C1c1ccc(OC)cc1 (stereo not given)	none
Cc1ccc(-n2ncc3c(=O)n(-c4cccc(C)c4)c(=O)[nH]c32)cc1	none (no result: MCF10A rereplic, AT treatment, Mito fusion yeast, SW480 rerep)
Cc1cc2c(cc(C(=O)OCC(=O)NC3CCCCC3)n2C)o1	MCF10A rereplic 26µM, SW480 rerep inconclusive (no result: AT treatment, Mito fusion yeast)
CCN(CC)C(=O)Cn1c(=O)oc2ccccc21	SW480 rerep inconclusive
CN(C)C(=O)CN1CCN(C(=O)CCl)CC1	none
OC(COc1ccccc1)CN1CCN(C(c2ccccc2)c2ccccc2)CC1 (stereo not given)	none
Cc1ccc(-c2cn3nc(-c4ccccc4)c(-c4ccccc4)nc3n2)cc1	MCF10A rereplic inconclusive, AT treatment 28µM, SW480 rerep 18µM
Cc1cccc(N2CCN(C(=O)c3cccc(N4CCCC4=O)c3)C(C)C2)c1 (stereo not given)	MCF10A rereplic 1.5µM, a7 integrin act inconclusive, SW480 rerep inconclusive
N#Cc1c(NC(=O)CSc2nnnn2C2CCCC2)sc2c1CCCC2	none
COC(=O)C1=C(C)NC(=O)/C1=C\c1cc(C)n(-c2ccccc2C)c1C	none

Screening results from PubChem BioAssay.
